# Measurements published in the antibiotic and cytotoxicity screens of Wong et al. (2023).
# About 1,500 (3.8%) of roughly 39,000 compounds were called active. The entries come from a sample that favours actives as a whole.
# Test system: HSkMC (human skeletal muscle cells)
# Assay: cytotoxicity call (relative viability < 0.9)
# Details: 10 µM
row,SMILES,cytotoxicity call
1,CCCCCCCCCCCCC[N+](C)(C)Cc1ccccc1.O.[Cl-],active
2,COc1ccc(CN(C)C[C@@H]2OCCCC[C@H](C)Oc3ccc(NC(=O)C4CCCCC4)cc3C(=O)N([C@@H](C)CO)C[C@@H]2C)cc1,inactive
3,C[C@@H]1CN([C@H](C)CO)C(=O)c2cc(NC(=O)Nc3ccccc3)ccc2O[C@@H](C)CCCCO[C@H]1CN(C)Cc1ccncc1,inactive
4,COc1ccc(NC(=O)Nc2ccc3c(c2)C(=O)N([C@H](C)CO)C[C@@H](C)[C@@H](CN(C)Cc2ccc(C(F)(F)F)cc2)OCCCC[C@@H](C)O3)cc1,active
5,C[C@@H]1CN([C@H](C)CO)C(=O)Cc2cc(NS(C)(=O)=O)ccc2O[C@H]1CN(C)C(=O)Nc1ccc2c(c1)OCO2,inactive
6,C[C@@H]1CCCCO[C@@H](CN(C)C(=O)Nc2cccc3ccccc23)[C@@H](C)CN([C@H](C)CO)C(=O)c2cc(NS(=O)(=O)c3ccc(F)cc3)ccc2O1,inactive
7,CCNC(=O)C[C@@H]1C=C[C@H](NC(=O)C2CCOCC2)[C@H](CO)O1,inactive
8,COc1ccc(C(=O)NCC(=O)O)cc1,inactive
9,C[C@@H]1CCCCO[C@@H](CN(C)C(=O)Nc2cccc3ccccc23)[C@H](C)CN([C@@H](C)CO)C(=O)c2cc(NC(=O)Nc3cccc4ccccc34)ccc2O1,active
10,C[C@@H]1CN([C@@H](C)CO)C(=O)c2cc(N(C)C)ccc2O[C@H]1CN(C)S(C)(=O)=O,inactive
11,C[C@H]1CN([C@@H](C)CO)C(=O)c2cccc(NC(=O)C3CC3)c2O[C@H]1CN(C)C(=O)Nc1ccc2c(c1)OCO2,inactive
12,CN1CCN(C)C1=O,inactive
13,C[C@@H]1CN([C@@H](C)CO)C(=O)c2cccc(NS(=O)(=O)c3ccc(Cl)cc3)c2O[C@@H]1CN(C)C(=O)Nc1ccc(C(F)(F)F)cc1,active
14,C[C@H](CO)N1C[C@H](C)[C@H](CN(C)CC2CCCCC2)Oc2c(NC(=O)Nc3ccc(C(F)(F)F)cc3)cccc2C1=O,inactive
15,O=C(c1ccc(S(=O)(=O)N2CCCCCC2)cc1)N(Cc1cccnc1)c1nc2c(F)cc(F)cc2s1,inactive
16,C=CC[C@H](CC(=O)N(CCO)Cc1ccccc1)C(=O)N[C@@H](COC(=O)[C@@H](CC=C)Cc1ccc(F)cc1)Cc1c[nH]c2ccccc12,active
17,Cc1noc(C)c1NC(=O)Nc1ccc2c(c1)C(=O)N([C@@H](C)CO)C[C@H](C)[C@@H](CN(C)C(=O)c1ccccc1)OCCCC[C@@H](C)O2,inactive
18,CC(C)(C)[S@@](=O)N1Cc2cc(C(=O)N[C@H]3CCN(Cc4ccccc4)C3)nc(-c3cccc(-c4ccncc4)c3)c2[C@H]1CCO,inactive
19,C[C@@H]1CCCCO[C@@H](CN(C)Cc2ccc(C(F)(F)F)cc2)[C@H](C)CN([C@H](C)CO)C(=O)c2cc(NC(=O)NC3CCCCC3)ccc2O1,inactive
20,C[C@H](CO)N1C[C@H](C)[C@@H](CN(C)C(=O)Nc2cccc3ccccc23)OCCCC[C@H](C)Oc2ccc(NC(=O)Nc3ccc(C(F)(F)F)cc3)cc2C1=O,inactive
21,C[C@H]1CN([C@@H](C)CO)S(=O)(=O)c2ccc(C#Cc3ccncc3)cc2O[C@H]1CN(C)S(=O)(=O)c1ccc(F)cc1,inactive
22,C[C@@H]1CCCCO[C@H](CN(C)Cc2ccc(C(=O)O)cc2)[C@H](C)CN([C@H](C)CO)C(=O)c2cc(NC(=O)c3ccccc3)ccc2O1,inactive
23,C[C@@H]1CN([C@H](C)CO)C(=O)c2cccc(NC(=O)Nc3ccc(F)cc3)c2O[C@H]1CN(C)C(=O)Nc1ccc(C(F)(F)F)cc1,inactive
24,C[C@@H](NC(=O)N(C)C[C@H]1OCc2ccccc2-c2c(n(C)c3ccccc23)C(=O)N([C@@H](C)CO)C[C@@H]1C)c1ccccc1,inactive
25,C[C@@H]1CN([C@@H](C)CO)C(=O)c2cc(NC(=O)Nc3cccc4ccccc34)ccc2O[C@@H](C)CCCCO[C@H]1CN(C)C(=O)Nc1cccc2ccccc12,inactive
26,COc1ccc(-c2ccccc2)cc1NC(=O)c1ccc2nc(C)c(N(C)C(=O)CCc3ccccc3)n2c1,inactive

row,SMILES,cytotoxicity call
1,C[C@H]1CN([C@@H](C)CO)C(=O)c2cccc(NC(=O)Nc3cccc4ccccc34)c2O[C@@H]1CN(C)C(=O)NC1CCCCC1,inactive
2,C[C@H]1CN([C@@H](C)CO)C(=O)Cc2cc(NS(=O)(=O)c3ccc(F)cc3)ccc2O[C@H]1CN(C)Cc1ccc(Oc2ccccc2)cc1,active
3,CC(=O)O[C@H]1CC(C)(C)C[C@H]2[C@]13CO[C@@]21CC[C@@H]2[C@@]4(C)CC[C@H](O[C@@H]5O[C@H](C(=O)O)[C@@H](O)[C@H](O[C@@H]6O[C@H](CO)[C@H](O)[C@H](O)[C@H]6O[C@@H]6O[C@@H](C)[C@H](O)[C@@H](O)[C@H]6O)[C@H]5O[C@@H]5O[C@H](CO)[C@@H](O)[C@H](O)[C@H]5O)C(C)(C)[C@@H]4CC[C@@]2(C)[C@]1(C)C[C@H]3O,inactive
4,Cc1noc(C)c1S(=O)(=O)N(C)C[C@@H]1OCCCC[C@H](C)Oc2ccc(NS(C)(=O)=O)cc2C(=O)N([C@H](C)CO)C[C@@H]1C,inactive
5,C[C@H]1CCCCO[C@@H](CN(C)Cc2ccc(C(F)(F)F)cc2)[C@@H](C)CN([C@@H](C)CO)C(=O)c2cc(NC(=O)Nc3ccccc3)ccc2O1,active
6,COc1ccc(S(=O)(=O)Nc2ccc3c(c2)C(=O)N([C@@H](C)CO)C[C@H](C)[C@H](CN(C)Cc2ccc(C(=O)O)cc2)OCCCC[C@H](C)O3)cc1,inactive
7,CO[C@@H]1CN(C)C(=O)c2cc(NC(=O)C3CC3)ccc2OC[C@H](C)N(C(=O)Cc2ccccn2)C[C@@H]1C,inactive
8,C[C@@H]1CCCCO[C@@H](CN(C)C(=O)CCCN(C)C)[C@@H](C)CN([C@H](C)CO)C(=O)c2cc(NC(=O)Nc3ccc(C(F)(F)F)cc3)ccc2O1,inactive
9,Cc1cc(C)n([C@@H](C)CN)n1,inactive
10,C[C@@H]1CCCCO[C@H](CN(C)Cc2ccc(C(F)(F)F)cc2)[C@H](C)CN([C@H](C)CO)C(=O)c2cc(NC(=O)NC3CCCCC3)ccc2O1,active
11,O=C(NC1CCCCC1)N1c2ccccc2C=Cc2ccccc21,inactive
12,C[C@@H]1CN([C@H](C)CO)C(=O)c2cc(NC(=O)C3CCCCC3)ccc2O[C@@H](C)CCCCO[C@H]1CN(C)S(=O)(=O)c1cccs1,inactive
13,Cc1noc(C)c1NC(=O)Nc1cccc2c1O[C@@H](CN(C)S(=O)(=O)c1ccccc1)[C@@H](C)CN([C@H](C)CO)C2=O,inactive
14,C[C@@H]1CN([C@H](C)CO)C(=O)c2cc(NC(=O)c3ccccc3)ccc2O[C@@H](C)CCCCO[C@@H]1CN(C)Cc1ccc(Cl)c(Cl)c1,inactive
15,Cc1ccc(S(=O)(=O)Nc2ccc3c(c2)CC(=O)N([C@@H](C)CO)C[C@H](C)[C@@H](CN(C)Cc2ccc(Oc4ccccc4)cc2)O3)cc1,active
16,C[C@@H]1CN([C@H](C)CO)C(=O)Cc2cc(NS(=O)(=O)c3ccccc3)ccc2O[C@@H]1CN(C)Cc1ccc2c(c1)OCO2,inactive
17,CN(C)C(=O)C[C@@H]1CC[C@@H]2[C@H](COC[C@H](O)CN2S(=O)(=O)c2ccc(Oc3ccccc3)cc2)O1,inactive
18,CC(=O)N1Cc2cc(C(=O)NCC(F)(F)F)nc(-c3cccc(-c4cc5ccccc5o4)c3)c2[C@H]1CCO,inactive
19,C[C@@H]1CN([C@@H](C)CO)C(=O)c2cccc(NC(=O)Nc3ccc(C(F)(F)F)cc3)c2O[C@H]1CN(C)C(=O)Nc1ccc2c(c1)OCO2,inactive
20,COc1ccc(NC(=O)Nc2ccc3c(c2)C(=O)N([C@@H](C)CO)C[C@H](C)[C@@H](CN(C)C(=O)Nc2ccc(C(F)(F)F)cc2)OCCCC[C@H](C)O3)cc1,inactive
21,C[C@@H]1CN([C@H](C)CO)C(=O)Cc2cc(NS(=O)(=O)c3cccs3)ccc2O[C@H]1CN(C)Cc1ccc(Cl)c(Cl)c1,active
22,CC(C)NC(=O)Nc1ccc2c(c1)CC(=O)N([C@@H](C)CO)C[C@H](C)[C@H](CN(C)Cc1ccc(-c3ccccc3)cc1)O2,inactive
23,COc1ccc(NC(=O)Nc2ccc3c(c2)C(=O)N([C@H](C)CO)C[C@H](C)[C@@H](CN(C)Cc2ccc(C(F)(F)F)cc2)O3)cc1,inactive
24,C[C@H]1CN([C@@H](C)CO)C(=O)c2cccc(NC(=O)c3nc4ccccc4s3)c2O[C@@H]1CN(C)Cc1ccc(C(F)(F)F)cc1,active
25,Cc1ccc(S(=O)(=O)N(C)C[C@@H]2Oc3c(NS(=O)(=O)c4ccccc4)cccc3C(=O)N([C@@H](C)CO)C[C@H]2C)cc1,inactive
26,CC(=O)Nc1ncc([N+](=O)[O-])s1,inactive

row,SMILES,cytotoxicity call
1,CC(C)NC(=O)N(C)C[C@@H]1Oc2c(NS(=O)(=O)c3cn(C)cn3)cccc2C(=O)N([C@@H](C)CO)C[C@@H]1C,inactive
2,C[C@H](CO)N1C[C@H](C)[C@@H](CN(C)Cc2ccc(Oc3ccccc3)cc2)Oc2ccc(NC(=O)Nc3ccccc3)cc2CC1=O,inactive
3,C[C@@H]1CCCCO[C@H](CN(C)C(=O)c2ccccc2)[C@H](C)CN([C@@H](C)CO)C(=O)c2cc(NS(=O)(=O)c3ccccc3)ccc2O1,inactive
4,C[C@H](NC(=O)C[C@H]1C[C@H]2c3cc(NC(=O)Nc4ccc(C(F)(F)F)cc4)ccc3O[C@H]2[C@H](CO)O1)c1ccccc1,inactive
5,C[C@H]1CN([C@@H](C)CO)C(=O)c2c(c3ccccc3n2C)-c2ccccc2CO[C@H]1CN(C)C(=O)Nc1ccccc1C(F)(F)F,inactive
6,C[C@H](CO)N1C[C@H](C)[C@H](CN(C)Cc2ccc(-c3ccccc3)cc2)Oc2ccc(NS(=O)(=O)c3ccc(Cl)cc3)cc2CC1=O,inactive
7,Cc1ccc(S(=O)(=O)N2C[C@@H](O)COC[C@H]3O[C@@H](CC(=O)N[C@@H]4CCN(Cc5ccccc5)C4)CC[C@@H]32)cc1,inactive
8,C[C@@H]1CCCCO[C@@H](CN(C)S(=O)(=O)c2cccs2)[C@H](C)CN([C@H](C)CO)C(=O)c2cc(NC(=O)CCC(F)(F)F)ccc2O1,inactive
9,O=C(C[C@@H]1CC[C@H]2[C@@H](COC[C@H](O)CN2C(=O)Nc2cc(Cl)cc(Cl)c2)O1)N1CCOCC1,inactive
10,CS(=O)(=O)Nc1ccc2c(c1)[C@@H]1C[C@@H](CC(=O)NCc3ccc(-c4ccccc4)cc3)O[C@H](CO)[C@@H]1O2,inactive
11,O=C(C[C@H]1CC[C@@H](NC(=O)Cc2ccccn2)[C@H](CO)O1)NCCCN1CCOCC1,inactive
12,C[C@H](CO)N1C[C@H](C)[C@H](CN(C)C(=O)Nc2cccc3ccccc23)Oc2ccc(NC(=O)Nc3ccccc3)cc2C1=O,inactive
13,COc1ccc(CN(C)C[C@@H]2OCCCC[C@H](C)Oc3ccc(NC(=O)Nc4ccc(C(F)(F)F)cc4)cc3C(=O)N([C@@H](C)CO)C[C@H]2C)cc1,active
14,C[C@H](CO)N1C[C@H](C)[C@H](CN(C)Cc2ccc(C(=O)Nc3ccccc3N)cc2)Oc2ccc(NC(=O)C3CCCCC3)cc2C1=O,inactive
15,C[C@@H]1CCCCO[C@H](CN(C)C(=O)Nc2ccc(C(F)(F)F)cc2)[C@@H](C)CN([C@@H](C)CO)C(=O)c2cc(NC(=O)CCC(F)(F)F)ccc2O1,inactive
16,C[C@H]1CN([C@@H](C)CO)C(=O)Cc2cc(NC(=O)Nc3ccc(C(F)(F)F)cc3)ccc2O[C@H]1CN(C)C(=O)NC1CCCCC1,inactive
17,C[C@H]1CN([C@@H](C)CO)C(=O)c2cc(NC(=O)Nc3ccc(C(F)(F)F)cc3)ccc2O[C@@H]1CN(C)Cc1ccc2c(c1)OCO2,active
18,C[C@@H]1CN([C@H](C)CO)C(=O)c2cc(NS(=O)(=O)c3ccc(Cl)cc3)ccc2O[C@@H](C)CCCCO[C@H]1CN(C)C(=O)C1CCCCC1,inactive
19,C[C@@H]1CN([C@H](C)CO)C(=O)c2cc(NS(C)(=O)=O)ccc2O[C@@H](C)CCCCO[C@@H]1CN(C)C(=O)CCCN(C)C,inactive
20,C=c1cc(C)ccc1=C1NN=C(NC(C)=O)O1,inactive
21,COc1ccc(S(=O)(=O)N(C)C[C@@H]2Oc3ccc(NC(=O)Cn4cnnn4)cc3C(=O)N([C@@H](C)CO)C[C@H]2C)cc1,inactive
22,CN(C)CC(=O)N1[C@@H]2Cn3c(ccc(C4=CCCC4)c3=O)[C@H]1[C@@H](C(=O)NCC1CC1)[C@@H]2CO,inactive
23,C[C@@H]1CN([C@@H](C)CO)C(=O)c2cccc(NC(=O)Nc3ccc(C(F)(F)F)cc3)c2O[C@@H]1CN(C)C(=O)Nc1ccc(C(F)(F)F)cc1,active
24,Cc1ccc(Nc2nnc(-c3ccccc3)c3ccccc23)cc1,inactive
